Screens as filed in PubChem.
Rows were chosen to be rich in hits. Some 4% of all compounds tested hit in one or more screens of this group.
TRHR enhancer: TRH receptor (human) allosteric enhancement. P34981. TRHR cells, fluo-8 calcium fluorescence, EC20 TRH enhancement. enhancement, % at 2 µM. 0.66% of 360,000 active. AID 493056; in the data active = enhancement above about 30%
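Enhancer read-out: after compound pinning and an initial kinetic agonist-mode read, an EC20 of TRH (10 nM final) was injected and fluo-8 calcium signal (Ex 480/Em 530) followed at 1 s/cycle for 100 cycles in TRHR-expressing cells.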
TRHR agonist: agonists of human TRH receptor | AID 493084 | P34981 | 0.18% of 360,000 active | activation, % at 2 µM | TRHR cells, calcium flux fluo-8, FDSS agonist mode
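TRHR-expressing cells, plated overnight in medium with 10% serum, were loaded with fluo-8 calcium dye at room temperature. After a 10 s baseline, library compound was pin-added and calcium release was recorded kinetically (ex 480/em 530) as agonist response.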
D1 potentiator: enhances dopamine response at the human D1 receptor. P21728. potentiation, % at 10 µM. AID 504651. HEK293 TREx D1 cells, calcium flux, dopamine EC20 potentiation. 0.036% of 360,000 active; in the data active = potentiation above about 30%
Target sequence (P21728 whole entry, looked up): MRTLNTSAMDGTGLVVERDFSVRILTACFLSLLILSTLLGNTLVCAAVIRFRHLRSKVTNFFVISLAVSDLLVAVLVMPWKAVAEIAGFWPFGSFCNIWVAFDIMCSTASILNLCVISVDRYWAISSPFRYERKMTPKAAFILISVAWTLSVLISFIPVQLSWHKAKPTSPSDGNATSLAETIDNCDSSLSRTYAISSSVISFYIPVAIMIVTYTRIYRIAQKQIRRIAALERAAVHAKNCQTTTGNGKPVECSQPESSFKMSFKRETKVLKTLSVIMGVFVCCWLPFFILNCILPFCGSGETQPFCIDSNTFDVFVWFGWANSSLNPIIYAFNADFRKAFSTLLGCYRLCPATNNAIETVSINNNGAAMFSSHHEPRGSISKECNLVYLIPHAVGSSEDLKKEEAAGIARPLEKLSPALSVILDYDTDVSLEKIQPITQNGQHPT
D1 antagonist: blocks dopamine activation of the human D1 receptor | P21728 | HEK293 TREx D1 cells, calcium flux, dopamine EC80; hits give low values | activity change, negative = inhibition, % at 10 µM | 3.2% of 360,000 active; in the data active = activity change below about -30%
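Tetracycline-induced HEK293 T-REx cells with force-coupled D1 receptor were loaded with a no-wash calcium dye. Compound was added after a 10 s baseline and read kinetically for 180 s; EC80 dopamine was then added and calcium flux followed another 180 s.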
D1 ag: agonists of human D1 dopamine receptor. activation, % at 2 µM. AID 504660. P21728. 1% of 360,000 active. HEK293 T-REx D1 cells, calcium flux, agonist mode
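Inducible HEK293 T-REx D1 cells, force-coupled to calcium signalling, were plated at 4000 cells/well with tetracycline and held overnight at 30 C. After no-wash calcium dye loading, compound-evoked calcium rise over 180 s flagged agonists.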
GRP78 ERSR act: inducers of ER stress response in human glioma cells; U87-MG GRP78 promoter luciferase reporter, 16 h; 0.02% of 420,000 active; Potency, µM, usual class: activators; AID 602332; active = well fitted activation curve with a large enough effect; note: series mostly up to about 76 µM; nearly all actives have a fitted effect of over 35% in size
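Stably transfected U87-MG glioma cells carrying a GRP78-based luciferase sensor; 16 h compound incubation. Luminescence end-point read 10 min after Bright-Glo addition at room temperature.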
A number is an active result. Cut-off read from the data, not from the text of the source, unless noted: active = activation above about 30%; inactive = the rest.

How did COc1ccc(N2CCN(C(c3ccc(C)cc3)c3nnnn3C(C)(C)C)CC2)cc1 (stereo unspecified) do in these assays?
GRP78 ERSR act: inactive

Results for COc1ccc(N2CCN(C(=O)COC(=O)CCOc3ccc(C)cc3)CC2)cc1 ?
TRHR enhancer: inactive; TRHR agonist: inactive; D1 potentiator: inactive; D1 antagonist: -31; D1 ag: inactive; GRP78 ERSR act: inactive

How did COc1ccc(C2NC(=O)c3c(sc4c3CCN(C)C4)N2)cc1O (stereo unspecified) do in these assays?
TRHR enhancer: inactive; TRHR agonist: inactive; D1 potentiator: inactive; D1 antagonist: inactive; D1 ag: inactive

Results for O=C(NCCc1ccccc1Cl)C1CCC(=O)N(C2CCCCCC2)C1 (stereo unspecified) ?
TRHR enhancer: inactive; TRHR agonist: inactive; D1 potentiator: inactive; D1 antagonist: inactive; D1 ag: inactive; GRP78 ERSR act: inactive

What do the screens show for `CC(CCc1ccc2c(c1)OCO2)NN` (stereo unspecified)?
GRP78 ERSR act: inactive

Results for COc1ccc(NC(=O)CCCN(C)S(=O)(=O)c2ccc(C)cc2)cc1 ?
TRHR enhancer: inactive; TRHR agonist: inactive; D1 potentiator: inactive; D1 antagonist: -60; D1 ag: inactive; GRP78 ERSR act: inactive

Results for CCN(CC)C(=O)CC(c1ccc2c(c1)OCO2)c1c(OC)cc(OC)c2ccc(=O)oc12 (stereo unspecified) ?
TRHR enhancer: inactive; TRHR agonist: inactive; D1 potentiator: inactive; D1 antagonist: -38; D1 ag: inactive; GRP78 ERSR act: inactive

Results for Cc1cc(OCC(=O)NCC(c2ccc(F)cc2)N2CCOCC2)ccc1Cl (stereo unspecified) ?
TRHR enhancer: inactive; TRHR agonist: inactive; D1 potentiator: inactive; D1 antagonist: inactive; D1 ag: inactive; GRP78 ERSR act: inactive

What do the screens show for `Cc1cc(N2CCOCC2)nc2ccc(NC(=O)CCC(=O)N3CCN(c4ccccc4F)CC3)cc12`?
TRHR enhancer: inactive; TRHR agonist: inactive; D1 potentiator: inactive; D1 antagonist: -43; D1 ag: inactive; GRP78 ERSR act: inactive

How did Cc1ccc(C(=O)Nc2cnn(-c3ccc(C(=O)N(C)Cc4n[nH]c5c4CCCC5)cc3)c2)c(C)c1 do in these assays?
GRP78 ERSR act: inactive

Results for O=C(Nc1ccccc1)Nc1nc(Nc2cc(F)cc(F)c2)nc(NC2CCCC2)n1 ?
TRHR enhancer: inactive; TRHR agonist: inactive; D1 potentiator: inactive; D1 antagonist: inactive; D1 ag: inactive

How did N=c1n(CC(=O)c2cccs2)c2ccccc2n1Cc1ccccc1 do in these assays?
TRHR enhancer: inactive; TRHR agonist: inactive; D1 potentiator: inactive; D1 antagonist: inactive; D1 ag: 47.1; GRP78 ERSR act: inactive

What do the screens show for `CCN(CC)C(=O)c1ccc(CS(=O)(=O)Cc2ccccc2)cc1`?
TRHR enhancer: inactive; TRHR agonist: inactive; D1 potentiator: inactive; D1 antagonist: -31; D1 ag: inactive; GRP78 ERSR act: inactive

Results for Cn1cc(S(=O)(=O)CC(=O)N2CCCc3ccccc32)c2ccccc21 ?
TRHR enhancer: inactive; TRHR agonist: inactive; D1 antagonist: -84; D1 ag: inactive; GRP78 ERSR act: inactive

Results for COCCN(C(=O)COC(=O)C(C)(C)Oc1ccc(Cl)cc1)c1c(N)n(Cc2ccccc2)c(=O)[nH]c1=O ?
GRP78 ERSR act: inactive

Results for C=CC(=O)NCC1OCCc2ccccc21 (stereo unspecified) ?
TRHR enhancer: inactive; TRHR agonist: inactive; D1 potentiator: inactive; D1 antagonist: inactive; D1 ag: inactive; GRP78 ERSR act: inactive

What do the screens show for `COc1ccc(CCNC(=O)c2c(C)oc3ncn(CC(C)C)c(=O)c23)c(OC)c1`?
TRHR enhancer: inactive; TRHR agonist: inactive; D1 potentiator: inactive; D1 antagonist: -30; D1 ag: inactive; GRP78 ERSR act: inactive

Results for Cc1cc(C(F)(F)F)nn1Cc1n[nH]c(=S)n1-c1cccc(Cl)c1 ?
TRHR enhancer: inactive; TRHR agonist: inactive; D1 potentiator: inactive; D1 antagonist: -32; D1 ag: inactive; GRP78 ERSR act: inactive

Results for COc1ccc(NC(=O)CSc2nc(-c3ccc(F)cc3)[nH]c2-c2ccc(C)cc2)cc1OC ?
TRHR enhancer: inactive; TRHR agonist: inactive; D1 potentiator: inactive; D1 antagonist: inactive; D1 ag: inactive; GRP78 ERSR act: inactive

Results for Cc1cc(OCCn2c(CCNC(=O)C3CCCCC3)nc3ccccc32)ccc1Cl ?
TRHR enhancer: inactive; TRHR agonist: inactive; D1 potentiator: inactive; D1 antagonist: inactive; D1 ag: inactive; GRP78 ERSR act: inactive

How did CCOc1ccc(S(=O)(=O)N2CCC(C(=O)NC3CCCC3)CC2)cc1 do in these assays?
TRHR enhancer: inactive; TRHR agonist: inactive; D1 potentiator: inactive; D1 antagonist: inactive; D1 ag: inactive; GRP78 ERSR act: inactive

Results for N#C/C(=C(/O)c1cccc(F)c1)c1nc2ccccc2s1 ?
TRHR enhancer: inactive; TRHR agonist: inactive; D1 potentiator: inactive; D1 antagonist: -35; D1 ag: inactive; GRP78 ERSR act: inactive

What do the screens show for `Cc1ccnc(NC(=O)c2c(C)oc3ncn(CC(C)C)c(=O)c23)c1`?
TRHR enhancer: inactive; TRHR agonist: inactive; D1 potentiator: inactive; D1 antagonist: inactive; D1 ag: inactive; GRP78 ERSR act: inactive

How did Cc1onc(-c2c(Cl)cccc2Cl)c1C(=O)N1CCOCC1 do in these assays?
TRHR enhancer: inactive; TRHR agonist: inactive; D1 potentiator: inactive; D1 antagonist: inactive; D1 ag: inactive; GRP78 ERSR act: inactive

Results for Cc1cc(Cl)ccc1Oc1nccc(N(C)C)c1C#N ?
TRHR enhancer: inactive; TRHR agonist: inactive; D1 potentiator: inactive; D1 antagonist: -37; D1 ag: inactive; GRP78 ERSR act: inactive

What do the screens show for `Cc1cc(-c2ccc(C)c(S(=O)(=O)NCCCN3CCN(c4ccccc4F)CC3)c2)on1`?
TRHR enhancer: inactive; TRHR agonist: inactive; D1 potentiator: inactive; D1 antagonist: -67.4; D1 ag: inactive; GRP78 ERSR act: inactive

Results for COc1ccc(C2=NN(CCC(=O)NC3CCCCCC3)C(=O)CC2)cc1 ?
TRHR enhancer: inactive; TRHR agonist: inactive; D1 potentiator: inactive; D1 antagonist: -33; D1 ag: inactive; GRP78 ERSR act: inactive

What do the screens show for `CC1CCC2C(=O)N(c3ccc(Cc4ccncc4)cc3)C(=O)C2C1` (stereo unspecified)?
TRHR enhancer: inactive; TRHR agonist: inactive; D1 potentiator: inactive; D1 antagonist: -30; D1 ag: inactive; GRP78 ERSR act: inactive

Results for CC(Sc1n[nH]c(N)n1)C(=O)NC1CCCCC1C (stereo unspecified) ?
TRHR enhancer: inactive; TRHR agonist: inactive; D1 potentiator: inactive; D1 antagonist: inactive; D1 ag: inactive; GRP78 ERSR act: inactive

How did CCCN1CCCc2ccccc21 do in these assays?
TRHR enhancer: inactive; TRHR agonist: inactive; D1 potentiator: inactive; D1 antagonist: -31; D1 ag: inactive; GRP78 ERSR act: inactive

What do the screens show for `CC(C)CC(NC(=O)C1CCC(C)CC1)C(=O)NCc1cccnc1` (stereo unspecified)?
TRHR enhancer: inactive; TRHR agonist: inactive; D1 potentiator: inactive; D1 antagonist: inactive; D1 ag: inactive; GRP78 ERSR act: inactive
